We go through 25 compounds from PubChem BioAssay (NCATS).

The conditions of assay [1]: Ebola virus entry assay, green fluorescence channel.
The conditions of assay [2]: Ebola virus entry assay, blue channel fluorescence.
For assay [3] the following is noted: Ebola virus entry assay, green fluorescence channel. The source holds these as a separate data set.
For assay [4] the following is noted: Ebola virus entry assay, ratio channel readout.
For assay [5] the following is noted: Ebola virus entry assay, blue channel fluorescence. This is another data set of the same source.
For assay [6] the following is noted: Ebola virus entry assay, ratio channel.

A number with no mark means an inactive call. For part of these data: Potency and affinity values are given separately. Activity calls are given as the source filed them.
For efficacy in this document: 0% is about no effect.

As to `CC#C[C@]1(O)CC[C@H]2[C@@H]3CCC4=CC(=O)CCC4=C3[C@@H](c3ccc(N(C)C)cc3)C[C@@]21C`, the efficacy in assay [1] was 23.8%. Besides, the result in assay [2], in assay [3], in assay [4], in assay [5] and in assay [6] was inactive.
For the compound `Cc1ccc(C(=O)c2cc(O)c(O)c([N+](=O)[O-])c2)cc1`, in assay [1], the efficacy is 31.1%. The outcome in assay [2], in assay [3], in assay [4], in assay [5] and in assay [6] was inactive.
Turning to `Fc1ccc([C@@H]2CCNC[C@H]2COc2ccc3c(c2)OCO3)cc1`, in assay [1], the efficacy was 101%. The AC50 was 5.62 µM (active) in assay [2], 5.02 µM (active) in assay [4], 5.01 µM (active) in assay [5] and 3.98 µM (active) in assay [6]. In addition, the call in assay [3] was inactive.
In the case of `Nc1ccc(O)c(C(=O)O)c1`, in assay [1], the efficacy is 18.3%. Further, the compound was classed as inactive in assay [2], in assay [3], in assay [4] and in assay [6]. The AC50 in assay [5] is 28.2 µM (active).
As to `C[C@@H](O[C@H]1OCCN(Cc2n[nH]c(=O)[nH]2)[C@H]1c1ccc(F)cc1)c1cc(C(F)(F)F)cc(C(F)(F)F)c1`, the efficacy in assay [1] was 67.5%. In addition, the compound was classed as inactive in assay [2], in assay [3] and in assay [4]. Also, the AC50 in assay [5] and in assay [6] was 28.2 µM (active) each time.
On to `COc1cc2c(cc1OC)[C@@H]1CC(=O)[C@@H](CC(C)C)CN1CC2`, for which the efficacy in assay [1] was 24.3%. For the same compound, the call in assay [2], in assay [3], in assay [4], in assay [5] and in assay [6] was inactive.
In the case of `Clc1ccc(C(c2ccccc2Cl)C(Cl)Cl)cc1` (stereo not given), the efficacy in assay [1] was -31.8%. The call in assay [2], in assay [3] and in assay [4] was inactive. Also, the AC50 in assay [5] is 31.6 µM (active); in assay [6], 22.4 µM (active).
`Cc1ccc(C)c(OCCCC(C)(C)C(=O)O)c1`: in assay [1], the efficacy is -13.5%. In addition, the call in assay [2], in assay [3], in assay [4], in assay [5] and in assay [6] was inactive.
For the compound `Cc1cn([C@H]2C[C@H](N=[N+]=[N-])[C@@H](CO)O2)c(=O)[nH]c1=O`, the efficacy in assay [1] was 17%. In addition, the result in assay [2], in assay [3], in assay [4], in assay [5] and in assay [6] was inactive.
With `Nc1nc(=S)c2[nH]cnc2[nH]1`, in assay [1], the efficacy was -27.5%. Further, the result in assay [2], in assay [3], in assay [4], in assay [5] and in assay [6] was inactive.
For the compound `CC[C@]1(O)C[C@H]2CN(CCc3c([nH]c4ccccc34)[C@@](C(=O)OC)(c3cc4c(cc3OC)N(C=O)[C@H]3[C@@](O)(C(=O)OC)[C@H](OC(C)=O)[C@]5(CC)C=CCN6CC[C@]43[C@@H]65)C2)C1`, the efficacy in assay [1] was 37.5%. The result in assay [2], in assay [3], in assay [4] and in assay [6] was inactive. The AC50 in assay [5] was 0.282 µM (active).
Take `COC(=O)C1=C(C)NC(C)=C(C(=O)OCC(C)C)C1c1ccccc1[N+](=O)[O-]` (stereo not given): the efficacy in assay [1] is 55.8%. Besides, the outcome in assay [2], in assay [3] and in assay [4] was inactive. Further, the values for the AC50 in assay [5] and in assay [6] were 28.2 µM (active) and 17.8 µM (active), respectively.
On to `Cn1c(=O)c2c(ncn2CC(O)CO)n(C)c1=O` (stereo not given), for which the efficacy in assay [1] was -15%. The result in assay [2], in assay [3], in assay [4], in assay [5] and in assay [6] was inactive.
As to `CCOC(=O)C1=C(C)NC(C)=C(C(=O)OC)C1c1cccc(Cl)c1Cl` (stereo not given), the efficacy in assay [1] was 20.7%. The result in assay [2], in assay [3], in assay [4], in assay [5] and in assay [6] was inactive.
`O=C1c2cccc3c2[C@H](CCC3)CN1[C@@H]1CN2CCC1CC2`: the efficacy in assay [1] is 37.7%. Also, the outcome in assay [2], in assay [3] and in assay [4] was inactive. Moreover, the AC50 is 20 µM (active) in assay [5] and 28.2 µM (active) in assay [6].
In the case of `NS(=O)(=O)Cc1noc2ccccc12`, in assay [1], the efficacy was -13.2%. In addition, the compound was classed as inactive in assay [2], in assay [3], in assay [4], in assay [5] and in assay [6].
Regarding `COCCCOc1cc(C[C@@H](C[C@H](N)[C@@H](O)C[C@H](C(=O)NCC(C)(C)C(N)=O)C(C)C)C(C)C)ccc1OC`, the efficacy in assay [1] is 31.8%. Moreover, the call in assay [2], in assay [3], in assay [4], in assay [5] and in assay [6] was inactive.
On to `NS(=O)(=O)c1cc2c(cc1C(F)(F)F)NCNS2(=O)=O`, for which the efficacy in assay [1] was -34.5%. Besides, the call in assay [2], in assay [3], in assay [4], in assay [5] and in assay [6] was inactive.
As to `CCc1nn(CCCN2CCN(c3cccc(Cl)c3)CC2)c(=O)n1CCOc1ccccc1`, in assay [1], the efficacy was 111%. Also, the compound was classed as inactive in assay [2], in assay [3] and in assay [4]. The AC50 in assay [5] was 39.8 µM (active); in assay [6], 31.6 µM (active).
With `COc1cc2nc(N3CCN(C(=O)c4ccco4)CC3)nc(N)c2cc1OC`, the efficacy in assay [1] was 75.4%. For the same compound, the compound was classed as inactive in assay [2], in assay [3] and in assay [4]. Also, the AC50 is 15.8 µM (active) in assay [5] and 12.6 µM (active) in assay [6].
On to `COc1c(C)c2c(c(O)c1C/C=C(\C)CCC(=O)OCCN1CCOCC1)C(=O)OC2`, for which the efficacy in assay [1] was -9.5%. Besides, the compound was classed as inactive in assay [2], in assay [3], in assay [4], in assay [5] and in assay [6].
`CC(C)(O)c1ccccc1CC[C@@H](SCC1(CC(=O)O)CC1)c1cccc(/C=C/c2ccc3ccc(Cl)cc3n2)c1`: in assay [1], the efficacy was 12.9%. For the same compound, the compound was classed as inactive in assay [2], in assay [3], in assay [4], in assay [5] and in assay [6].
With `C[C@@H](NCCCc1cccc(C(F)(F)F)c1)c1cccc2ccccc12`, in assay [1], the efficacy was -223%. In addition, the compound was called inactive in assay [2], in assay [3] and in assay [4]. For the same compound, the AC50 is 3.98 µM (active) in assay [5] and 3.55 µM (active) in assay [6].
Turning to `CCN(CC)CCOC(=O)C1(C2CCCCC2)CCCCC1`, the efficacy in assay [1] is 45%. In addition, the compound was called inactive in assay [2], in assay [3] and in assay [4]. Moreover, the AC50 is 12.6 µM (active) in assay [5] and 10 µM (active) in assay [6].
As to `COc1ccccc1OCC(O)CN1CCN(CC(=O)Nc2c(C)cccc2C)CC1` (stereo not given), in assay [1], the efficacy is 29.5%. The compound was called inactive in assay [2], in assay [3], in assay [4], in assay [5] and in assay [6].

In general, AC50 refers to the concentration at which the activity in the assay is half-maximal.
